From PubChem BioAssay (NCATS)
Inconclusive results are not listed. Activity calls are given as the source filed them. Calls follow the shape of the dose curve; as a rule, active = well fitted inhibition curve with a large enough effect; inconclusive = small, poorly fitted or top-dose-only effect; inactive = flat fitted curve, though single readings scatter.

How the values were obtained:
Assay in all cases: qHTS profiling for inhibitors of Plasmodium falciparum proliferation (AID 504749); also: nearly all actives have a fitted effect of over 60% in size
Conditions in all cases: P. falciparum in erythrocytes, SYBR Green DNA, 72 h; series mostly up to 28.7 µM
AA1029 = system: AA1029
In short: (§1)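 P. falciparum-infected erythrocytes (0.3% parasitemia, 2.5% hematocrit final) were exposed to compounds for 72 h at 37 C in 5% CO2, then lysed with SYBR Green buffer overnight at room temperature; parasite DNA fluorescence was normalized to artemisinin and DMSO controls.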

AS120 = system: AS120
In short: as §1

ATS189 = system: ATS189
In short: as §1

ATS95 = system: ATS95
In short: as §1

C2A = system: C2A
In short: as §1

CP185 = system: CP185
In short: as §1

CP191 = system: CP191
In short: as §1

CP192 = system: CP192
In short: as §1

CP194 = system: CP194
In short: as §1

CP201 = system: CP201
In short: as §1

CP211 = system: CP211
In short: as §1

CP215 = system: CP215
In short: as §1

CP217 = system: CP217
In short: as §1

CP237 = system: CP237
In short: as §1

CP238 = system: CP238
In short: as §1

CP247 = system: CP247
In short: as §1

CP250 = system: CP250
In short: as §1

CP252 = system: CP252
In short: as §1

CP256 = system: CP256
In short: as §1

CP203 = system: CP203
In short: as §1

Measured: Potency

CCCCCCCCCCCC(=O)N(CCO)CCO
not listed: CP203
inactive: all other assays above

C[Si](C)(C)O[Si](C)(C)C
not listed: CP203
inactive: all other assays above

CNC(=O)c1c(I)c(C(=O)NCC(=O)Nc2c(I)c(C(=O)O)c(I)c(C(=O)NCCO)c2I)c(I)c(N(C)C(C)=O)c1I
not listed: CP203
inactive: all other assays above

O=C(OC1C[C@@H]2CC3C[C@H](C1)N2CC3=O)c1c[nH]c2ccccc12 (some centres undefined)
not listed: CP211
inactive: all other assays above

O=C1CCC(=O)N1CO
not listed: CP203
inactive: all other assays above

O=C(O)[C@H]1C(=CCO)O[C@H]2CC(=O)N12
not listed: CP203
inactive: all other assays above

CC(C)O
not listed: CP203
inactive: all other assays above

CCCCO
not listed: CP215 | CP203
inactive: all other assays above

N=C(N)n1cccn1
not listed: CP203
inactive: all other assays above

[O-][N+](=Nc1ccccc1)c1ccccc1
not listed: CP203
inactive: all other assays above

O=C(O)C1=C(CSc2nnnn2CS(=O)(=O)O)CS[C@@H]2[C@H](NC(=O)[C@H](O)c3ccccc3)C(=O)N12
not listed: CP203
inactive: all other assays above

S=C=Nc1ccc(N=C=S)cc1
not listed: CP203
inactive: all other assays above

CC(=O)Oc1cccc2c1C(=O)c1c(OC(C)=O)cc(C(=O)O)cc1C2=O
not listed: CP211
inactive: all other assays above

CCCCC[C@H](O)/C=C/[C@@H]1[C@H]2C/C(=C/CCCC(=O)O)O[C@H]2C[C@H]1O
not listed: CP203
inactive: all other assays above

CC12CCC(C1)C(C)(C)C2=O (centres undefined)
not listed: CP203
inactive: all other assays above
